This is part of a sample that, as a whole, favours compounds with a hit. Of some 83,000 tested, about 20% had one in any assay.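 Cell lines were cultured in 96-well plates, exposed to a single compound concentration, and assessed for percent growth 48 hours later.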 Unmarked numbers belong to inactive results. Active and inactive are the calls of the source. The calls were made as follows: active = growth percent below 10; inactive = the rest.
Key:
Assay in all cases: NCI-60 one-dose screen, 48 h (100 = growth as untreated, 0 = no growth, -100 = all killed)
Conditions in all cases: 10 µM unless noted
DU-145 prostate = system: DU-145 prostate
K-562 leukemia = system: K-562 leukemia
MALME-3M melanoma = system: MALME-3M melanoma
MDA-MB-231 breast = system: MDA-MB-231 breast
RXF 393 renal = system: RXF 393 renal
SF-268 CNS = system: SF-268 CNS
SF-295 CNS = system: SF-295 CNS
SF-539 CNS = system: SF-539 CNS
UACC-257 melanoma = system: UACC-257 melanoma
M14 melanoma = system: M14 melanoma

Row | SMILES | growth (DU-145 prostate) | growth (K-562 leukemia) | growth (MALME-3M melanoma) | growth (MDA-MB-231 breast) | growth (RXF 393 renal) | growth (SF-268 CNS) | growth (SF-295 CNS) | growth (SF-539 CNS) | growth (UACC-257 melanoma) | growth (M14 melanoma)
1 | O=c1cc(/C=N\Nc2nc(-c3ccc(Cl)cc3Cl)cs2)c2cc(Cl)ccc2o1 | 102% | 84.1% | 116% | 82.8% | 114% | 101% | 95.2% | 94.3% | 99.2% | 91.4%
2 | N#CC1(C#N)C2=C(CCCC2)NC(c2c(F)cccc2Cl)C1(C#N)C#N (stereo not given) | 89.7% | 25.8% | 74.7% | 87.5% | 78.2% | 89.9% | 81.3% | 50.1% | 75.2% | 49.5%
3 | COc1ccc(-c2cc(-c3nnc(SCC(=O)Nc4ccc(/C(C)=N\O)cc4)n3-c3ccccc3)c3cc(OC)ccc3n2)cc1 | 85% | 48% | 105% | 46.1% | 83.6% | 71.4% | 80.3% | 82.6% | 71% | 70.1%
4 | OCCNc1nc(NCCO)nc(Nc2ccc(C3=NN(c4cc(Cl)cc(Cl)c4)C(c4ccc(C(F)(F)F)cc4)C3)cc2)n1 (stereo not given) | 22.2% | 10.7% | 29.4% | 42.3% | -27.2% (active) | 41.7% | -15.5% (active) | 24.3% | 59.4% | 36.1%
5 | Cn1cc(-c2ccc3c(c2)ncn3-c2ccc(CC(=O)Nc3cc(C(C)(C)C)on3)cc2)cn1 | 19.3% | 9.77% (active) | 25.5% | 11% | -25% (active) | 25.6% | 37.2% | -15.8% (active) | 67.1% | 19.5%
6 | C=C1C(=O)O[C@H]2[C@H]1CC/C(COC(=O)/C=C/c1cccnc1)=C\CC[C@@]1(C)O[C@@H]21 | 13.1% | 6.99% (active) | -35.9% (active) | 38.7% | -9.04% (active) | 57.6% | 84.4% | 6.08% (active) | 28.9% | 26.3%
7 | CCCCc1n(Cc2ccc3ccccc3c2)c2ccccc2[n+]1Cc1ccc2ccccc2c1 | -93.1% (active) | -73.2% (active) | -86.2% (active) | -88.2% (active) | -92.6% (active) | -80.5% (active) | -87.8% (active) | -94.3% (active) | -58.1% (active) | -81.4% (active)
8 | C=C(C)[C@@H]1CC[C@]2(C(=O)O)CC[C@]3(C)[C@H](CC[C@@H]4[C@@]5(C)C[C@@H](CC#Cc6ccccc6)C(=O)C(C)(C)[C@@H]5CC[C@]43C)[C@@H]12 | 37.3% | 16.9% | 38.1% | 55.3% | 71.5% | 50% | 34.8% | 49.1% | 60.5% | 36.5%
9 | Cc1c(C(=O)Nc2nc3ccccc3[nH]2)cnn1-c1ccccn1 | 112% | 93.5% | 106% | 109% | 105% | 107% | 102% | 98.9% | 82.4% | 111%
10 | COc1cccc2c1-c1ccccc1C2=O | 17.7% | 8.78% (active) | 59.7% | 29.6% | -2.91% (active) | 48.2% | 9.85% (active) | -3.06% (active) | 51.5% | -1.41% (active)
11 | COc1ccc(-c2nc(C#N)c(NCC(c3ccco3)N3CCCC3)o2)cc1 (stereo not given) | 49.2% | 20.6% | 51.2% | 77.8% | 14.8% | 52.3% | 24.2% | 23.7% | 55.2% | 12.6%
12 | Nc1c(C(=O)Nc2ccccn2)sc2nc3c(cc12)C(=O)CCC3 | 5.74% (active) | 22.2% | 58.2% | 51.6% | 1.88% (active) | 53.1% | 16.2% | 14.6% | 69.8% | 18.3%
13 | CCC1=C[C@H]2CN(CCc3c([nH]c4ccccc34)[C@@](C(=O)OC)(c3cc4c(cc3OC)N(C)[C@H]3[C@@](O)(C(=O)OC)[C@H](OC(C)=O)[C@]5(CC)[C@@H]6C[C@@H]6CN6CC[C@]43[C@@H]65)C2)C1 | 18.3% | 2.96% (active) | 37.3% | -21.9% (active) | 47.6% | 7.66% (active) | 11.1% | -13.3% (active) | 55.1% | -32% (active)
14 | COC(=O)c1cncc(C(=O)Nc2ccc(-n3cnc4ccccc43)cc2)c1 | 105% | 94.5% | 124% | 94% | 100% | 91.9% | 100% | 95.9% | 104% | 102%
15 | COc1cc(C2CC(c3ccc(Nc4nc(NCCO)nc(NCCO)n4)cc3)=NN2c2cc(Cl)cc(Cl)c2)cc(OC)c1OC (stereo not given) | 12.8% | 2.02% (active) | -66.3% (active) | -19.2% (active) | -42.5% (active) | -33.3% (active) | 6.18% (active) | -61.3% (active) | 13.2% | -14.3% (active)
16 | COc1ccc(C2CC(c3ccc(OC)cc3O)=NN2c2ccc(S(N)(=O)=O)cc2)cc1 (stereo not given) | 61.9% | 10.8% | 121% | 61.1% | 67.5% | 50.5% | -7.99% (active) | 69.8% | 56.6% | 34.1%
17 | CN1CCN(CC#CCOC(=O)CNC(=O)[C@]23CCC(C)(C)C[C@H]2C2=CC[C@@H]4[C@@]5(C)CC[C@H](O)C(C)(C)[C@@H]5CC[C@@]4(C)[C@]2(C)CC3)CC1 | 96.7% | 70.1% | 92.5% | 95.5% | 78.1% | 88% | 96.9% | 83.5% | 95.1% | 96.8%
18 | CCOC(=O)c1c(C(F)(F)F)n([O-])c2ccc(Cl)cc2[n+]1=O | -95.7% (active) | -57.7% (active) | -84.5% (active) | -39.1% (active) | -60.6% (active) | -49.5% (active) | -86% (active) | -96.1% (active) | -70.6% (active) | -21.6% (active)
19 | COC(=O)c1oc2c(C(=O)/C=C/c3ccc(OC)cc3)c(OCCCN3CCCCC3)ccc2c1C | 15.4% | -16.2% (active) | -64.4% (active) | 32.4% | -75.2% (active) | -2.59% (active) | 11.6% | -55.8% (active) | 40.1% | -40.3% (active)
20 | O=c1c2ccccc2n(CC(O)CN2CCCC2)c2c(Br)cccc12 (stereo not given) | 105% | 92.9% | 125% | 129% | 98.9% | 94.8% | 106% | 94.9% | 98.6% | 98.7%
21 | Nc1c(C(=O)Nc2cccc3ccccc23)sc2nc3c(cc12)COCC3 | 58.7% | 17.5% | 60.8% | 53.3% | 41.4% | 56.5% | 28.9% | 30% | 54.5% | 35.7%
22 | CCOC(=O)c1sc(/N=C2\NC(=O)/C(=C/c3ccc(N4CCN(C)CC4)cc3)S2)nc1C | 97.3% | 95.2% | 99.7% | 112% | 112% | 97.3% | 102% | 100% | 110% | 108%
23 | COc1cc([C@H](C)c2ccc3ccccc3c2)cc(OC)c1OC | 17.6% | 8.51% (active) | 64% | 33.8% | -10.5% (active) | 55.3% | 13.5% | -19.3% (active) | 51.4% | 17.5%
24 | O=C1NC(c2ccc(F)cc2)N=C2C(c3ccccc3)=NOC12 (stereo not given) | 110% | 105% | 112% | 115% | 105% | 107% | 108% | 105% | 96.7% | 110%
25 | O=C(N/N=C/C[C@@H]1[C@@H](/C=C/[C@@H](O)COc2cccc(Cl)c2)[C@H](O)C[C@@H]1O)c1ccncc1 | 108% | 95.9% | 98.1% | 101% | 105% | 103% | 99.5% | 104% | 77.5% | 99.6%
26 | CCCCc1ccc(N=Nc2ccc(OCC[N+](C)(C)C)cc2)cc1 | 60.5% | 44.5% | 69.4% | 38.5% | 22.9% | 26.9% | 32.9% | 35.9% | 71.4% | 25.8%

Source: PubChem BioAssay (NCI)
